# From publication PMC4336329 (PLoS ONE, 2015)
# About 14,000 (4.5%) of roughly 310,000 compounds showed an effect of 50% or more. The effect is printed as a negative number. The sample as a whole holds a higher share of strong results than the screen did.
# Target: human ether-à-go-go-related gene (hERG) potassium channel (human, UniProt Q12809)
# Assay: primary screen, population patch clamp on CHO cells stably expressing hERG; higher = less effect of the substance
# 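Also: peak tail current of the secondary pulse compared with the same well before compound.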
# Sequence of human ether-à-go-go-related gene (hERG) potassium channel (Q12809 whole entry, looked up): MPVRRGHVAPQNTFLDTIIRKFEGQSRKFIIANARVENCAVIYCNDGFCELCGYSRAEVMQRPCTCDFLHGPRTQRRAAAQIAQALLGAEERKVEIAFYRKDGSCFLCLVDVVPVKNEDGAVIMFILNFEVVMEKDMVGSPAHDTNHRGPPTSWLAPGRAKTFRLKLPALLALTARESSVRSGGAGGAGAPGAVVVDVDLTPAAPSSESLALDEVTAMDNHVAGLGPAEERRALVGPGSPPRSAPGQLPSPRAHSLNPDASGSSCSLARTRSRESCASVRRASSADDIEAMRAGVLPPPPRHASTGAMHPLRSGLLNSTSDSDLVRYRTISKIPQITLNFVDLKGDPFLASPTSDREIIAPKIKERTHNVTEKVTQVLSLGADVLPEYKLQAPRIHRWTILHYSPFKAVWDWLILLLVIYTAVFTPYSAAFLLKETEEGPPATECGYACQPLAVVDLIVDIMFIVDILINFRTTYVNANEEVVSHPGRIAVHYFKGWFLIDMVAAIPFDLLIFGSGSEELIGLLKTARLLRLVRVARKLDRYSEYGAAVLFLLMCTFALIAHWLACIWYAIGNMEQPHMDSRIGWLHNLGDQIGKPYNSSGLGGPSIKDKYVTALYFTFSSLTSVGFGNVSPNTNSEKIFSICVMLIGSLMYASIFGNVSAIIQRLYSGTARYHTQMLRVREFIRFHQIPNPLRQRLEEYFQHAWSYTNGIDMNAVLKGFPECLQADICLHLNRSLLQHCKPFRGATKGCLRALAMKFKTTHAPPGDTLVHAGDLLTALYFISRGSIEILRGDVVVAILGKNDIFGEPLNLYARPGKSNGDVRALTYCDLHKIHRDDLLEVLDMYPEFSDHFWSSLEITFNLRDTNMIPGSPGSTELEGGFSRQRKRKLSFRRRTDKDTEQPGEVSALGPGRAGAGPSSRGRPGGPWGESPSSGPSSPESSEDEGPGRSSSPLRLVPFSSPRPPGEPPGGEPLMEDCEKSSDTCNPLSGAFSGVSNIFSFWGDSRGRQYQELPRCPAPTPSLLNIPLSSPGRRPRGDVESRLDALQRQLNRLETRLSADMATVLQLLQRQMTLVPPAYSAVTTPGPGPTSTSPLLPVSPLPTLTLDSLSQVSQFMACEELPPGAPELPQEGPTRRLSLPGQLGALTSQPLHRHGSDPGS
row,Compound,"hERG current change (%, negative = inhibition) at 10uM"
1,CC[C@@H](C)C(NC(=O)OC(C)(C)C)c1cn([C@@H](Cc2cc3ccccc3[nH]2)C(=O)N2CCN(C(=O)OC(C)(C)C)CC2)nn1 (stereo partly drawn),-13.4%
2,O=S(=O)(c1ccc2c(c1)OCCO2)N1CCC(c2nc3ccccc3[nH]2)CC1,3.43%
3,O=C(NCCCN1CCCCCC1)c1ccc(N2CCCC2=O)cc1,16.4%
4,Cn1cc(CN2CCC(n3nccc3NC(=O)CCOc3ccccc3)CC2)cn1,17.1%
5,CC(=O)c1ccc(Nc2cc(C)nc3c(C)cccc23)cc1,-36.2%
6,O=C(CSc1nc2c(c(=O)n1-c1ccccc1)SCC2)N1CCN(c2ccccc2)CC1,-76.5%
7,COc1ccccc1OCC(=O)Nc1ccc2c(c1)C(=O)N(CC1CCCO1)C2=O (stereo not drawn),-19.3%
8,CC(C)NC(=O)COc1coc(CN2CCN(Cc3ccccc3)CC2)cc1=O,11.9%
9,COc1ccc(CCNC(=O)COc2ccc([N+](=O)[O-])cc2)cc1,-31.1%
10,COc1ccc(C)cc1S(=O)(=O)N(CC(=O)NCc1ccc(Cl)cc1)Cc1ccccc1,8.35%
11,O=c1[nH][nH]c(C(F)(F)F)c1C=NCc1ccc(Cl)cc1,-1.88%
12,O=C(Nc1cccc(S(=O)(=O)N2CCOCC2)c1)C(c1ccccc1)N1CCCCC1 (stereo not drawn),-37.9%
13,O=C(NCCCN1CCCCC1)c1ccc(CS(=O)c2ccc(F)cc2)o1 (stereo not drawn),-0.35%
14,COc1ccc(O)c(CN2CCC(n3nccc3NC(=O)c3ccccc3Cl)CC2)c1,-40.6%
15,O=C1CCC(C(=O)N2CCCC(C(=O)c3ccc4c5c(cccc35)CC4)C2)=NN1 (stereo not drawn),-17.9%
16,CC(=O)Nc1ccc(NC(=O)CN2CCN(c3ccccn3)CC2)cc1,13.3%
17,O=C(CCCn1c(=S)[nH]c2ccccc2c1=O)N1CCCCC1,-10.4%
18,COc1cccc(NC(=O)CSc2nnnn2C(C)C)c1,2.64%
19,CN1/C(=C\C(=O)COC(=O)C2COc3ccccc3O2)C(C)(C)c2ccccc21 (stereo not drawn),9.13%
20,COc1ccnc(CN(C)C(=O)C2CCC(=O)N(Cc3cccc(C(F)(F)F)c3)C2)c1 (stereo not drawn),-18.6%
21,C=COCCn1c(-c2nonc2N)nc2ccccc21,-3.07%
22,COc1ccccc1NC(=O)CN1CCN(CC(=O)Nc2cc(NC(C)=O)ccc2OC)CC1,-50.3%
23,CC1CCN(C(=O)C2CCN(c3nnc(-n4cccc4)s3)CC2)CC1,-12.1%

row,Compound,"hERG current change (%, negative = inhibition) at 10uM"
1,Cc1cc(C)cc(-c2nnc(SCC(=O)NCc3cccs3)o2)c1,4.21%
2,O=C(COC(=O)C1CCN(S(=O)(=O)c2cccc3cccnc23)CC1)c1ccc([N+](=O)[O-])cc1,13.1%
3,NS(=O)(=O)c1ccc(NCc2cc(Cl)ccc2OCc2ccccc2F)cc1,-2.13%
4,CCC(C(=O)NCc1ccco1)n1nc(C)c2c(C)n(-c3ccccc3)nc2c1=O (stereo not drawn),-8.91%
5,CCOc1ccc(N(C(=O)c2ccc(S(=O)(=O)N3CCCC3)cc2)C2C=CS(=O)(=O)C2)cc1 (stereo not drawn),-51.9%
6,COCCCn1c(SCC(=O)OC2CCCCC2)nnc1-c1ccco1,-56%
7,CCc1c(C)[nH]c2c1C(=O)C(CN1CCOCC1)CC2.Cl (stereo not drawn),-7.67%
8,O=c1[nH]c2ccc(S(=O)(=O)N3CCN(Cc4ccccc4)CC3)cc2[nH]c1=O,-1.75%
9,Cc1c(N2C(=O)CS/C2=N\N=C\c2ccc(Cl)cc2)c(=O)n(-c2ccccc2)n1C,-32.2%
10,COc1cc(NC(=O)Cc2cccs2)c(C(=O)O)cc1OC,21.7%
11,O=C(CSc1ncccc1-c1nc2ccccc2[nH]1)Nc1ccc2c(c1)OCCO2,-30.8%
12,CC(C)(CNC(=O)c1ccc(-c2cccc(C(F)(F)F)c2)o1)N1CCOCC1,-76.3%
13,CN(C)S(=O)(=O)c1ccc(C(=O)NCc2nc3ccccc3s2)cc1,1.24%
14,Cc1cc(C(F)F)n2ncc(C(=O)NCCc3ccccc3Cl)c2n1,-56.7%
15,CCOc1ccc(CCNC(=O)C(O)c2ccccc2)cc1 (stereo not drawn),4.11%
16,CCCCCCCn1c2c(c(=N)c3ccccc31)CCC2.I,-81.4%
17,Cc1ccc(C(=O)Nc2ccc(N3CCN(C(=O)c4cccs4)CC3)cc2)c(Cl)c1,-5.13%
18,COc1ccc(Nc2ncnc3c2c(C)c(C)n3CCCN(C)C)cc1,-32.7%
19,COc1cccc(Nc2nc(-c3sc(N)nc3C)cs2)c1,-18.2%
20,COc1cccc(NC(=O)COc2ccc(C(=O)N3CCN(C)CC3)cc2)c1,15.8%
21,CC(C)NC(=O)C1CCCN(c2nnc(-n3cccc3)s2)C1 (stereo not drawn),-16.4%
22,CCOc1ccc(CN2CCN(Cc3[nH]c4ccccc4c3C)CC2CCO)cc1 (stereo not drawn),-75.8%
